Screen size: about 25,000 compounds; about 970 (3.9%) were called active. Inconclusive results (about 8%) are left out. The rule behind the calls is not given here. The list comes from a sample in which actives are over-represented; it also holds similar structures and randomly drawn compounds.

What all share (assay): Primary Screen for Target Class Profiling of Small Molecule Inhibitors of Methyltransferases
The target of assay [1] is Catechol O-methyltransferase (Homo sapiens) (UniProt P21964). Particulars: purified enzyme, MTase-Glo SAH luminescence; activity change, negative = inhibition: at 40 µM, stronger effect = lower value; outcome: 40 uM. From the text:
(§1) PI: Matthew D. Hall Ph.D. and Quinlin M. Hanson Ph.D.
(§2) National Center for Advancing Translational Sciences (NCATS)
(§3) National Institute of Health (NIH), Rockville, MD
(§4) Target class profiling (TCP) is a chemical biology approach amenable to investigating understudied biological targets. TCP is achieved by developing a generalizable assay platform and applying it to screen a curated set of compound libraries against representative members of a target class. Small molecule methyltransferases (SMMTase) are a subclass of methyltransferase that act on metabolites to modulate signaling pathways, metabolize xenobiotics, or balance the available methyl pool. We screened four curated libraries totaling 27,574 unique compounds against the SMMTases nicotinamide N-methyltransferase (NNMT), phenylethanolamine N-methyltransferase (PNMT), histamine N-methyltransferase (HNMT), glycine N-methyltransferase (GNMT), catechol O-methyltransferase (COMT), and guanidinoacetate N-methyltransferase (GAMT). The data generated by this TCP can be leveraged for informed tool molecule development. For example, in the associated publication we identified a chemotype of HNMT-selective inhibitors. Additionally, we identified a putative SMMTase-selective inhibitor with potential as a tool molecule for studying broader methyltransferase biology.
(§5) High-through put screening assays were developed at the National Center for Advancing Translational Science (NCATS) for the enzymes NNMT, PNMT, HNMT, GNMT, COMT, and GAMT. Enzymatic activity was measured as a function of SAM cofactor conversion using the MTase Glo kit (Promega) for all enzymes. All assays were performed in 1536-well format with substrates and SAM concentrations at KM values. Enzyme concentration and assay timing were optimized for 10-20% SAM conversion. Initial screening of 27,574 compounds was done as single-point assays using the highest compound concentration (40 uM). […] These compounds were replated in 11-point dose response and assayed against NNMT, PNMT, HNMT, GNMT, COMT, GAMT, and a counter-assay. The IC50 and efficacy (maximal response) values were determined for each dose-response curve. These values are also accounted for in the area under the curve (AUC) values.
(§6) PROTOCOL TABLE (as described by Inglese J, Shamu CE and Guy RK. 2007)
(§7) SEQUENCE No. (e.g., 1, 2, 3, etc.); […] (e.g., Cells, Incubation, Reagent, etc.); VALUE; DESCRIPTION.
(§8) 1; Reagent; 2 uL; SMMTase Enzyme (2x) in reaction buffer, columns 1- 48.
(§9) 2; Reagent; 1 uL; SAM (4x) in reaction buffer, columns 1-48.
(§10) 3; Controls; 23 nL; DMSO in column 4; sinefungin in DMSO (0 uM - 40 uM) in 7-point 1:2 dilution series (n = 2) in column 2.
(§11) 4; Compounds; 23 nL; Columns 5-48.
(§12) 5; Reagent; 1 uL; Substrate (4x) in reaction buffer, columns 2-48.
(§13) 6; Time; 20-30 min; Incubation.
(§14) 7; Reagent; 1 uL; MTase-Glo reagent (5X), columns 1-48.
(§15) 8; Time; 30 min; Incubation.
(§16) 9; Reagent; 5 uL; MTase-Glo Detection reagent, columns 1-48.
(§17) 10; Time; 30 min; Incubation, luminescence evolution.
(§18) 11; Detection; Luminescence; ViewLux uHTS Microplate Imager (PerkinElmer).
(§19) NOTES (numbers refer to Sequence numbers above)
(§20) 1, 2, 5. White Medium Binding Greiner 1536-well plates (Cat #789175-F, Greiner Bio-One, Monroe, NC); Reaction buffer: 50 mM Tris, pH 8.0, 3 mM MgCl2, 1 mM EDTA, 50 mM NaCl, 1 mM DTT, and 0.1 mg/mL BSA. Evaporation was prevented by covering assay plates with metal lids containing holes to allow gas diffusion.
(§21) 1. Six SMMTase were profiled: HNMT, GNMT, PNMT, COMT, NNMT, GAMT
(§22) 5. The corresponding substrate was used for each enzyme: HNMT - 5.3 uM Histamine; GNMT - >500 uM Glycine; PNMT - 16.2 uM Norephinephrine; COMT - 13.7 uM Norephinephrine; NNMT - 3.8 uM Nicotinamide; GAMT - 2.5 uM Guanidinoacetate.6, 8, 10. Room temperature
(§23) 6. Final reaction conditions: 10 nM COMT, 5 uM SAM, 15 uM norepinephrine, 50 mM Tris, pH 8.0, 3 mM MgCl2, 1 mM EDTA, 50 mM NaCl, 1 mM DTT, and 0.1 mg/mL BSA; refer to tables 2 and S1 for specific timing.
8. […]

For assay [2], the target named is Glycine N-methyltransferase (Homo sapiens) (UniProt Q14749). Particulars: purified enzyme, MTase-Glo SAH luminescence; measured here: GNMT inhibition; at 40 µM; stronger effect = lower value.
Source text: as §1, §2, §3, §4, §5, §6, §7, §8, §9, §10, §11, §12, §13, §14, §15, §16, §17, §18, §19, §20, §21, §22, §23
8. […]

Assay [3] addresses Guanidinoacetate N-methyltransferase (Homo sapiens) (UniProt Q14353). Particulars: purified enzyme, MTase-Glo SAH luminescence; measured here: GAMT inhibition; at 40 µM; stronger effect = lower value.
Source text: as §1, §2, §3, §4, §5, §6, §7, §8, §9, §10, §11, §12, §13, §14, §15, §16, §17, §18, §19, §20, §21, §22, §23
8. […]

Assay [4] deals with Histamine N-methyltransferase (Homo sapiens) (UniProt P50135). Particulars: purified enzyme, MTase-Glo SAH luminescence; measured here: HNMT inhibition; at 40 µM; stronger effect = lower value.
Source text: as §1, §2, §3, §4, §5, §6, §7, §8, §9, §10, §11, §12, §13, §14, §15, §16, §17, §18, §19, §20, §21, §22, §23
8. […]

Assay [5] has as its target Nicotinamide N-methyltransferase (Homo sapiens) (UniProt P40261). Particulars: purified enzyme, MTase-Glo SAH luminescence; measured here: NNMT inhibition; at 40 µM; stronger effect = lower value.
Source text: as §1, §2, §3, §4, §5, §6, §7, §8, §9, §10, §11, §12, §13, §14, §15, §16, §17, §18, §19, §20, §21, §22, §23
8. […]

Assay [6] addresses Phenylethanolamine N-methyltransferase (Homo sapiens) (UniProt P11086). Particulars: purified enzyme, MTase-Glo SAH luminescence; measured here: PNMT inhibition; at 40 µM; stronger effect = lower value.
Source text: as §1, §2, §3, §4, §5, §6, §7, §8, §9, §10, §11, §12, §13, §14, §15, §16, §17, §18, §19, §20, §21, §22, §23
8. […]
% is set by controls: 0 for no effect and ±100 for the full control effect.

Chain of Glycine N-methyltransferase (Homo sapiens) (Q14749 whole entry, looked up): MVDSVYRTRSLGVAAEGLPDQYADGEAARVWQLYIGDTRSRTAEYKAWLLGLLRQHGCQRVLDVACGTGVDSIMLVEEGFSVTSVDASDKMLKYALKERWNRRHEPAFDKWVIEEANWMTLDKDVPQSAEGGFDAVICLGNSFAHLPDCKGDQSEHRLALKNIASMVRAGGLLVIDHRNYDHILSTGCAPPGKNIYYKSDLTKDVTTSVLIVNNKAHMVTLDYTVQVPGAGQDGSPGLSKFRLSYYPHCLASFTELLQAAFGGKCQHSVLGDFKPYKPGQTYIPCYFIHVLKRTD
Chain of Phenylethanolamine N-methyltransferase (Homo sapiens) (P11086 whole entry, looked up): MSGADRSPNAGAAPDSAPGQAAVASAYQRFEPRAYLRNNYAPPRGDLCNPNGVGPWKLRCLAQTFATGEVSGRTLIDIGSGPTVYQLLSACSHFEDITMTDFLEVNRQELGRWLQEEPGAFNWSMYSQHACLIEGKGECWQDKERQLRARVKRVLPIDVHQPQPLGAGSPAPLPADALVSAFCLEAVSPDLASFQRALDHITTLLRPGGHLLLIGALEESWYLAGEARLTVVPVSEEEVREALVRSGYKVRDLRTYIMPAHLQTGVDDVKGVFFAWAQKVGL
Chain of Histamine N-methyltransferase (Homo sapiens) (P50135 whole entry, looked up): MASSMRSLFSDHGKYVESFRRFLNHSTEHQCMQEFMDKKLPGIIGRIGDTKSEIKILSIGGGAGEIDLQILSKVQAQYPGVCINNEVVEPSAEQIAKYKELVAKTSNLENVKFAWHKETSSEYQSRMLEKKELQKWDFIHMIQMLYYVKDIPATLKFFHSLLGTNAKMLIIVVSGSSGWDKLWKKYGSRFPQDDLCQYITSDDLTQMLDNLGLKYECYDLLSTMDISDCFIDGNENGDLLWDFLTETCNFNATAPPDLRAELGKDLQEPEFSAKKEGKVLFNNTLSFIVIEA
Chain of Catechol O-methyltransferase (Homo sapiens) (P21964 whole entry, looked up): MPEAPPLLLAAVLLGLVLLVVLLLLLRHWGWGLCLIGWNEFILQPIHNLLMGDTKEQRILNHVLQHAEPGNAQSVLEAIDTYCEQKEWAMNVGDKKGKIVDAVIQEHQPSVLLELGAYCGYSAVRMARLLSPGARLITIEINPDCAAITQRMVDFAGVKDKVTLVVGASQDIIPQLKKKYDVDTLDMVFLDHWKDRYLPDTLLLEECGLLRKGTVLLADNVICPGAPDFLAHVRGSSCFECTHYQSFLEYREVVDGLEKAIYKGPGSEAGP
Chain of Nicotinamide N-methyltransferase (Homo sapiens) (P40261 whole entry, looked up): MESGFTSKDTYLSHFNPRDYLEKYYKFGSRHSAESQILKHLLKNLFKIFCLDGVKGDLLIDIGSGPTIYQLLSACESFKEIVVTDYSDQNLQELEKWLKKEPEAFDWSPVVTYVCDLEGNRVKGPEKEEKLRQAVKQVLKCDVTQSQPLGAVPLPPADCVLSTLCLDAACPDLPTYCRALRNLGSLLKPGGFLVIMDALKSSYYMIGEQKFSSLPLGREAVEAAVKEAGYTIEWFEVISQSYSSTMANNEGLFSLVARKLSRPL

With `Cn1ccc(Nc2cc3c(cn2)CN(CCc2ccccc2)CCN3)n1`, the activity change, negative = inhibition is -9.44% (active) in assay [1]; -10.2% in assay [2]; -12.2% in assay [3]; -92.8% in assay [4]; -17.5% in assay [5]; -56.1% in assay [6].

For the compound `CCC(C)(C)NC(=O)c1cccc2c1CCN2C(=O)Nc1ccc(C)cc1`, the activity change, negative = inhibition was -3.57% (inactive) in assay [1]; -1.49% in assay [2]; -2.95% in assay [3]; 1.94% in assay [4]; -7.5% in assay [5]; -2.44% in assay [6].

`COCCn1c(=O)c(C(=O)N2CCN(C(C)=O)CC2)nc2cccnc21`: the activity change, negative = inhibition in assay [1] was -9.78% (inactive); in assay [2], -6.01%; in assay [3] it was -10.4%; in assay [4], -3.36%; in assay [5], -14%; in assay [6], -5.78%.

On to `COc1cc(O)c(C(=O)CCc2ccc(O)cc2)c(O[C@@H]2O[C@H](CO)[C@@H](O)[C@H](O)[C@H]2O)c1`, for which the activity change, negative = inhibition in assay [1] was -58.4% (active); in assay [2] it was -3.53%; in assay [3] it was -12.8%; in assay [4], 2.69%; in assay [5] it was -20.7%; in assay [6] it was -1.39%.

Turning to `Cc1cc(C)c(S(=O)(=O)NCCc2nc(-c3ccc(Cl)cc3)n[nH]2)cc1C`, the activity change, negative = inhibition in assay [1] was -7.11% (inactive); in assay [2], 0.532%; in assay [3], 3.01%; in assay [4] it was -1.1%; in assay [5], -4.42%; in assay [6], -1.52%.

In the case of `CC(=O)N(C1CCOCC1)C1CCN(S(=O)(=O)c2ccc3c(c2)OCCO3)CC1`, the activity change, negative = inhibition in assay [1] is 14.5% (inactive); in assay [2] it was 6.17%; in assay [3], 0%; in assay [4], 15.9%; in assay [5], 5.83%; in assay [6], 10%.

For the compound `O=C1Nc2ccc(O)cc2O[C@H]1O[C@@H]1O[C@H](CO)[C@@H](O)[C@H](O)[C@H]1O`, the activity change, negative = inhibition in assay [1] is 2.34% (inactive); in assay [2], 1.1%; in assay [3], 7.9%; in assay [4] it was 2.99%; in assay [5], -5.97%; in assay [6], 2.07%.

Take `CC(C)CCN1CC2(CCCN(C(=O)c3ccn(C)c(=O)c3)C2)CCC1=O` (configuration not stated): the activity change, negative = inhibition in assay [1] was -31.2% (active); in assay [2], -57.8%; in assay [3] it was -45.1%; in assay [4], -13.3%; in assay [5], -17.7%; in assay [6], -27%.

Turning to `CCCS(=O)(=O)N1CCCC(Cc2noc(-c3cnccn3)n2)C1` (configuration not stated), the activity change, negative = inhibition in assay [1] is -2.88% (inactive); in assay [2], -4%; in assay [3] it was -4.91%; in assay [4] it was -0.21%; in assay [5], -5.94%; in assay [6], -4.02%.

Consider `Cc1cc2c(cc3n2CC(C)(C(=O)NC2CCCCC2)N(C2CCCCCC2)C3=O)o1` (configuration not stated), for which the activity change, negative = inhibition is 3.65% (inactive) in assay [1]; 2.96% in assay [2]; 9.51% in assay [3]; 3.49% in assay [4]; -0.25% in assay [5]; -2.76% in assay [6].

Take `Clc1cc(NCc2ccccn2)n2nccc2n1`: the activity change, negative = inhibition was -4.71% (inactive) in assay [1]; -11.1% in assay [2]; -2.25% in assay [3]; -0.734% in assay [4]; -13.1% in assay [5]; 6.59% in assay [6].

For the compound `Cc1cnc(-c2ccccc2)n1CCNC(=O)CCC1CCCC1`, the activity change, negative = inhibition in assay [1] is -2.65% (inactive); in assay [2] it was -4.13%; in assay [3] it was -6.61%; in assay [4] it was -3.82%; in assay [5], -12.7%; in assay [6] it was -3.43%.

On to `CC[C@@H](c1ccc(F)c(F)c1)n1c(C(=O)OC)c(-c2ccno2)[nH]c1=S`, for which the activity change, negative = inhibition in assay [1] was 6.91% (inactive); in assay [2] it was 1.62%; in assay [3], 4.04%; in assay [4], 10.6%; in assay [5], -18.4%; in assay [6], -1.86%.

For `CCCn1c(=O)c2ccc(C(=O)NC(C)CC)cc2n2c(=O)n(CC(=O)Nc3cc(C)cc(C)c3)nc12` (configuration not stated), the activity change, negative = inhibition in assay [1] is 4.21% (inactive); in assay [2] it was 2.22%; in assay [3], 5.41%; in assay [4] it was 6.27%; in assay [5], 0.889%; in assay [6] it was 3.91%.

With `CCNC(=O)C#Cc1ccc2c(C(=Nc3ccc(CN(C)C)cc3)c3ccccc3)c(O)[nH]c2c1`, the activity change, negative = inhibition in assay [1] was -18.4% (active); in assay [2] it was -35.9%; in assay [3] it was -5.11%; in assay [4], -64.7%; in assay [5], -34.2%; in assay [6], -13.1%.

Regarding `COc1ccc(S(=O)(=O)N2CCCCC2c2n[nH]c(C)n2)cc1` (configuration not stated), the activity change, negative = inhibition in assay [1] is 12.4% (inactive); in assay [2], 15.6%; in assay [3] it was 2.87%; in assay [4], 11.2%; in assay [5], 10.1%; in assay [6], 11.2%.

In the case of `Cc1cccc(NC(=O)CSc2nnc3n(CC(C)C)c(=O)c4ccc(C(=O)NC(C)C)cc4n23)c1`, the activity change, negative = inhibition is 2.32% (inactive) in assay [1]; 0.335% in assay [2]; 4.37% in assay [3]; 4.71% in assay [4]; -3.04% in assay [5]; 1.77% in assay [6].
